Laboratory results as given in publication PMC4336329 (PLoS ONE, 2015).
The whole screen tested about 310,000 compounds, of which about 14,000 (4.5%) showed an effect of 50% or more. Effects have a minus sign here. The entries come from a sample that favours strong results as a whole.

Target: human ether-à-go-go-related gene (hERG) potassium channel (human, UniProt Q12809)
Assay: primary screen, population patch clamp on CHO cells stably expressing hERG; higher = less effect of the substance
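Further: peak tail current of the secondary pulse compared with the same well before compound.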

human ether-à-go-go-related gene (hERG) potassium channel, sequence (Q12809 whole entry, looked up): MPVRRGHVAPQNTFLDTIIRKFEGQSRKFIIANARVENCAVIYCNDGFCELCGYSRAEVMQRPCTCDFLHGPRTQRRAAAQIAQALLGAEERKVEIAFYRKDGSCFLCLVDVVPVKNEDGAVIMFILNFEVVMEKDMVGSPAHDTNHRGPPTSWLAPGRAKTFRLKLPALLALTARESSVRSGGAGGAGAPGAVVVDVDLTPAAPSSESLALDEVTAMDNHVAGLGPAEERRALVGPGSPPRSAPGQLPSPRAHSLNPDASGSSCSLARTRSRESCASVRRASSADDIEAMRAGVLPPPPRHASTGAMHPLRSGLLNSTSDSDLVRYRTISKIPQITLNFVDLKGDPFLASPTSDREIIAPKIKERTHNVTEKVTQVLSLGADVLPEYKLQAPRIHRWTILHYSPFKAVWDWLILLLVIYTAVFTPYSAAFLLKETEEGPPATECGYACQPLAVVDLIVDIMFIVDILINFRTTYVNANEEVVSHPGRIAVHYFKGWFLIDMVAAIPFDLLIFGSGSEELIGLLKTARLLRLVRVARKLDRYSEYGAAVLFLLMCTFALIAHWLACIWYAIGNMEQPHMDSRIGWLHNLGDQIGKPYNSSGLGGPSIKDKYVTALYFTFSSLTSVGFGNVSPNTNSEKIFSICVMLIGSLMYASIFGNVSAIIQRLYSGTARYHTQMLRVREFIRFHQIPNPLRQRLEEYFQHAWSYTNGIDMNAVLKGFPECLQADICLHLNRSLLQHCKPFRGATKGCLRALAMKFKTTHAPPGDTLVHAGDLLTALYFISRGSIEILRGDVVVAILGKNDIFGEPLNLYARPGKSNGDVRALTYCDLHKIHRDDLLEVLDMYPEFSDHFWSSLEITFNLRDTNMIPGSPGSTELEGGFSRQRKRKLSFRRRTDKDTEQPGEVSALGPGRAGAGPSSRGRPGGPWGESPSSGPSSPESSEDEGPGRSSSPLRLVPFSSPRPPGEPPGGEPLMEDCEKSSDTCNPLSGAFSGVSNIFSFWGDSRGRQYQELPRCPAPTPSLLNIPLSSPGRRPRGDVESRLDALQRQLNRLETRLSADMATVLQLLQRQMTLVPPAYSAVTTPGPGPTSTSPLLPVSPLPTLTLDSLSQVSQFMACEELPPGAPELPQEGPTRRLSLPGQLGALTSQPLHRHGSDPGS

Going from COc1cccc(NC(=O)Nc2c(C)n(C)n(-c3ccccc3)c2=O)c1 to CC1(c2ccccc2)CC(C)(C)N2C(=O)C(=O)c3cccc1c32 (stereo not drawn), the “hERG current change (%, negative = inhibition) at 10uM” value rises from 3.91% to 19.6%.

First: O=C(Nc1cccc(Cl)c1)c1cnn2cccnc12
Second: NC(=O)C1CCN(CCC(=O)Nc2cccc(Cl)c2)CC1
The “hERG current change (%, negative = inhibition) at 10uM” value of the first is higher: 7.19% for the first, 0.151% for the second.

First: Cc1cccc(NC(=O)CCN2CCC(C(N)=O)CC2)c1
Second: CCOC(=O)C1CCN(CCC(=O)Nc2cccc(C)c2)CC1.Cl
The “hERG current change (%, negative = inhibition) at 10uM” value of the first is higher: 9.57% for the first, -66.8% for the second.

Compared with CCOC(=O)N1CCN(CCC(=O)Nc2cccc(C)c2)CC1.Cl, CCOC(=O)C1CCN(CCC(=O)Nc2cccc(Cl)c2)CC1 is lower in “hERG current change (%, negative = inhibition) at 10uM” value: 1.45% for the first, -67.1% for the second.

First: CCOC(=O)C1CCN(CCC(=O)Nc2ccccc2)CC1
Second: O=C(CN1CCOCC1)Nc1ccccc1
The “hERG current change (%, negative = inhibition) at 10uM” value of the first is lower: -19.7% for the first, 13.8% for the second.

Compared with CCCCCN(C(=O)CCC(=O)OCC(=O)N(C)Cc1ccc(C)cc1)c1c(N)n(CCCC)c(=O)[nH]c1=O, COc1ccc(S(=O)(=O)N2CCCCCC2)cc1C(=O)N(C)Cc1ccc(C)cc1 is lower in “hERG current change (%, negative = inhibition) at 10uM” value: 1.93% for the first, -40.3% for the second.

Compared with CCOc1ccc(C(=O)N/N=C(\c2ccccc2)c2ccccn2)cc1, O=C(Cc1ccccc1)NCC(=O)N/N=C/c1ccc(C(=O)O)cc1 is higher in “hERG current change (%, negative = inhibition) at 10uM” value: -27% for the first, 12.3% for the second.

Going from C=CCOc1ccccc1/C=c1\sc2nc(-c3oc4ccccc4c3C)nn2c1=O to C=CCn1c(CSc2nc3ccccc3s2)nnc1SCC(=O)NCc1ccccc1, the “hERG current change (%, negative = inhibition) at 10uM” value falls from -8.15% to -43.9%.

Going from O=C(CN1CCN(C(=O)C2CCCO2)CC1)Nc1ccc(Cl)cc1 (stereo not drawn) to O=C(CN1CCN(C(=O)C2CCCO2)CC1)Nc1ccc(Br)cc1 (stereo not drawn), the “hERG current change (%, negative = inhibition) at 10uM” value falls from -40.9% to -70%.

Compared with COc1ccc(NC(=O)CN2CCN(C(=O)N3CCOCC3)CC2)cc1, O=C(CN1CCN(C(=O)N2CCOCC2)CC1)Nc1ccc(Br)cc1 is lower in “hERG current change (%, negative = inhibition) at 10uM” value: -14.2% for the first, -72.5% for the second.

Going from CCNC(=S)N1CCN(CC(=O)Nc2ccc(Br)cc2)CC1 to CCNC(=S)N1CCN(CC(=O)Nc2ccc(OC)cc2)CC1, the “hERG current change (%, negative = inhibition) at 10uM” value rises from -61.4% to -34.3%.

First: COc1ccc(NC(=O)CN2CCN(C(=S)NC3CCCC3)CC2)cc1
Second: CCOc1ccc(NC(=O)CN2CCN(C(=O)C3CCCO3)CC2)cc1 (stereo not drawn)
The “hERG current change (%, negative = inhibition) at 10uM” value of the first is lower: -39.1% for the first, -32.6% for the second.

First: Cc1cc(C)cc(NC(=O)CN2CCN(C(=O)C3CCCO3)CC2)c1 (stereo not drawn)
Second: O=C(CN1CCN(C(=O)C2CCCO2)CC1)Nc1ccc(F)cc1 (stereo not drawn)
The “hERG current change (%, negative = inhibition) at 10uM” value of the first is higher: 7.51% for the first, -66.1% for the second.

Compared with O=C(Nc1ccc(F)cc1)N1CCN(C(=O)C2CCCO2)CC1 (stereo not drawn), C=CCc1cccc2cc(C(=O)N3CCN(C(=O)OCC)CC3)c(=O)oc12 is lower in “hERG current change (%, negative = inhibition) at 10uM” value: 2.96% for the first, -26.9% for the second.

Going from O=c1c(Cc2ccccc2)c(O)ccn1C1CCCCCCC1 to O=C1CCC(C(=O)N2CCCC(C(=O)c3ccc4ccccc4c3)C2)=NN1 (stereo not drawn), the “hERG current change (%, negative = inhibition) at 10uM” value falls from 10.1% to -8.31%.

Going from Cc1[nH]c2ccccc2c(=O)c1SC(F)(F)C(F)C(F)(F)F (stereo not drawn) to CC(=O)Nc1nc(-c2ccccc2)nc(C)c1C(C)=O, the “hERG current change (%, negative = inhibition) at 10uM” value rises from -5.97% to -5.89%.

First: CSc1ccccc1NC(=O)COc1ccc(Cl)cc1Cl
Second: O=C(COC(=O)Cn1cnc2ccccc21)Nc1cc(S(=O)(=O)N2CCOCC2)ccc1Cl
The “hERG current change (%, negative = inhibition) at 10uM” value of the first is lower: -0.82% for the first, -0.439% for the second.

First: NC1=NC[C@H](Cc2ccccc2)N1CCc1cccc(F)c1
Second: CN(C)C1=NC[C@H](Cc2ccccc2)N1CCc1cccc(F)c1
The “hERG current change (%, negative = inhibition) at 10uM” value of the first is higher: 6.16% for the first, -64.1% for the second.

Compared with C[C@H]1CN=C(N(C)C)N1CCc1ccc(F)cc1, C[C@H]1CN=C(N(C)C)N1CCc1ccccc1 is higher in “hERG current change (%, negative = inhibition) at 10uM” value: -12.4% for the first, 6.72% for the second.

Compared with NC1=NC[C@@H](Cc2ccc(O)cc2)N1CCc1cccc(F)c1, CN(C)C1=NC[C@H](Cc2ccccc2)N1CCc1ccc(F)cc1 is lower in “hERG current change (%, negative = inhibition) at 10uM” value: 5.43% for the first, -60.6% for the second.

Compared with COC(=O)c1cccnc1-n1c(=O)c2cccnc2n(Cc2ccc(Cl)cc2)c1=O, COc1ccccc1NS(=O)(=O)c1cccc(C(=O)N2CCN(Cc3ccc4c(c3)OCO4)CC2)c1 is lower in “hERG current change (%, negative = inhibition) at 10uM” value: -26.6% for the first, -61.4% for the second.

Going from CCOC(=O)c1[nH]c2ccc(F)cc2c1NC(=O)CCN1CCSCC1 to CCOC(=O)C1(Cc2cccc(F)c2)CCN(Cc2c(C)nn(CC)c2C)CC1, the “hERG current change (%, negative = inhibition) at 10uM” value falls from -22% to -41.4%.

First: Cc1nc2sccn2c(=O)c1S(=O)(=O)N1CCN(c2cccc(Cl)c2)CC1
Second: CCn1nc(C)c(CN2CCC(C(=O)Nc3cccc(-c4cccc(Cl)c4)c3)CC2)c1C
The “hERG current change (%, negative = inhibition) at 10uM” value of the first is higher: -0.478% for the first, -65% for the second.

First: Cc1cc(C)c(NS(=O)(=O)c2ccc3c(c2)NC(=O)C(C)C(=O)N3)c(C)c1 (stereo not drawn)
Second: COc1ccc(OC)c(CN2CCN(C(=O)c3ccc(NS(=O)(=O)c4cccc([N+](=O)[O-])c4)cc3)CC2)c1
The “hERG current change (%, negative = inhibition) at 10uM” value of the first is higher: 2.12% for the first, -70.6% for the second.

Going from COc1ccc(OC)c(CN2CCN(C(=O)c3cccc(S(=O)(=O)Nc4ccc(C)cc4)c3)CC2)c1 to COc1ccc(OC)c(CN2CCN(C(=O)c3cccc(S(=O)(=O)Nc4ccccc4OC)c3)CC2)c1, the “hERG current change (%, negative = inhibition) at 10uM” value falls from -34.6% to -38.2%.

Going from COc1ccc(NS(=O)(=O)c2cccc(C(=O)N3CCN(Cc4ccc5c(c4)OCO5)CC3)c2)cc1 to O=C(c1ccc(NS(=O)(=O)c2ccccc2)cc1)N1CCN(Cc2ccc3c(c2)OCO3)CC1, the “hERG current change (%, negative = inhibition) at 10uM” value rises from -76.8% to -63.8%.

Going from CN(c1ccc(C(=O)N2CCN(Cc3ccc4c(c3)OCO4)CC2)cc1)S(=O)(=O)c1ccccc1 to O=C(c1ccccc1)N1CCN(Cc2ccc3c(c2)OCO3)CC1, the “hERG current change (%, negative = inhibition) at 10uM” value rises from -38.3% to 11.5%.

First: COc1ccc(NS(=O)(=O)c2cccc(C(=O)N3CCC3)c2)cc1
Second: COc1ccc(NS(=O)(=O)c2cccc(C(=O)N3CCCC3)c2)cc1
The “hERG current change (%, negative = inhibition) at 10uM” value of the first is higher: 10.5% for the first, 2.23% for the second.

Going from O=C(c1ccc(NS(=O)(=O)c2cccc([N+](=O)[O-])c2)cc1)N1CCCCCC1 to CCc1ccc(OCC(=O)NNC(=O)c2cc(S(=O)(=O)N(C)C)ccc2N2CCCC2)cc1, the “hERG current change (%, negative = inhibition) at 10uM” value falls from -23.1% to -23.4%.

First: COc1cccc(OC)c1C(=O)N1CCN(Cc2ccc3c(c2)OCO3)CC1
Second: COc1cc(OC)c2ccc(=O)oc2c1C(CCN1CCCC1)c1ccc2c(c1)OCO2 (stereo not drawn)
The “hERG current change (%, negative = inhibition) at 10uM” value of the first is higher: -12% for the first, -56.7% for the second.

Going from COC(=O)C1=C(c2ccc(F)cc2F)C[C@@H]2CC[C@H]1N2C(=O)NCCOc1ccccc1 to COc1cccc(-c2cccc(NC(=O)C3CCN(Cc4nccs4)CC3)c2)c1, the “hERG current change (%, negative = inhibition) at 10uM” value falls from -23.5% to -37.1%.

Compared with N#CC1(N2CCN(C(=O)c3ccccc3)CC2)CCCCC1, C#CC1(NC(=O)NC(C)(C)C)CCCCC1 is lower in “hERG current change (%, negative = inhibition) at 10uM” value: 30.1% for the first, 15.7% for the second.

First: CC1CCCCN1Cc1ccc(N)cc1 (stereo not drawn)
Second: CS(=O)(=O)N1CCCC(C(=O)NCc2ccc(F)cc2Cl)C1 (stereo not drawn)
The “hERG current change (%, negative = inhibition) at 10uM” value of the first is higher: 12.7% for the first, 2.22% for the second.

Compared with COC(=O)c1cc(OC)c(OC)cc1NC(=O)c1cc(C(C)(C)C)oc1C, COc1cc(C(CC(=O)N2CCCC2)c2c(OC)cc(OC)c3ccc(=O)oc23)cc(OC)c1OC (stereo not drawn) is lower in “hERG current change (%, negative = inhibition) at 10uM” value: 5.71% for the first, 2.42% for the second.

Going from c1ccc(Cn2nnc3c(N4CCc5ccccc5C4)ncnc32)cc1 to CCCc1ncc(CN2CCC(C(=O)Nc3cccc(-c4cscn4)c3)CC2)cn1, the “hERG current change (%, negative = inhibition) at 10uM” value falls from -21.5% to -34.9%.

First: COc1cc(OC)c2ccc(=O)oc2c1C(CCN1CCCCC1)c1ccc(N(C)C)cc1 (stereo not drawn)
Second: COc1cc(OC)c2ccc(=O)oc2c1C(CCN1CCCC1)c1ccc(N(C)C)cc1 (stereo not drawn)
The “hERG current change (%, negative = inhibition) at 10uM” value of the first is higher: -16% for the first, -24.1% for the second.

Compared with COc1cc(OC)c2ccc(=O)oc2c1C(CC(=O)N1CCCC(C)C1)c1ccc2c(c1)OCO2 (stereo not drawn), COc1cc(OC)c2ccc(=O)oc2c1C(CCN1CCCC(C)C1)c1ccc2c(c1)OCO2 (stereo not drawn) is lower in “hERG current change (%, negative = inhibition) at 10uM” value: 4.24% for the first, -61% for the second.

First: COc1cc(OC)c2ccc(=O)oc2c1C(CCN1CCCC(C)C1)c1ccc(N(C)C)cc1 (stereo not drawn)
Second: COc1cc(C(CCN2CCCC2)c2c(OC)cc(OC)c3ccc(=O)oc23)cc(OC)c1OC (stereo not drawn)
The “hERG current change (%, negative = inhibition) at 10uM” value of the first is higher: -10.6% for the first, -69.2% for the second.

Compared with COc1cc(C(CCN2CCN(c3ccccc3)CC2)c2c(OC)cc(OC)c3ccc(=O)oc23)cc(OC)c1OC (stereo not drawn), Cc1nn(C(C)C)c(C)c1CN1CCC(C(=O)Nc2cccc(-c3cccc(F)c3)c2)CC1 is lower in “hERG current change (%, negative = inhibition) at 10uM” value: -8.86% for the first, -67.8% for the second.

Going from CCCCNC(=S)NC(=O)c1ccc(Cl)cc1Cl to CCS(=O)(=O)N1CCC(C(=O)Nc2cccc(F)c2)CC1, the “hERG current change (%, negative = inhibition) at 10uM” value falls from 22.7% to -6.51%.

Going from COc1ccc(S(=O)(=O)N2CC(=O)Nc3ccccc32)cc1 to CCn1nc(C)c(CN2CCC(C(=O)Nc3cccc(-c4cccc(F)c4)c3)CC2)c1C, the “hERG current change (%, negative = inhibition) at 10uM” value falls from -6.04% to -67%.

Going from Cc1nn(C(C)C)c(C)c1CN1CCCC(C(=O)c2cccc(OC(C)C)c2)C1 (stereo not drawn) to CCc1ccc(CN2CCC(C(=O)Nc3cccc(-c4nnc(C)s4)c3)CC2)o1, the “hERG current change (%, negative = inhibition) at 10uM” value rises from -39.6% to -33.6%.
